These results are taken from PubChem BioAssay AID1671188 (National Center for Advancing Translational Sciences (NCATS), 2021).

About 250 (0.25%) of roughly 100,000 compounds were called active. Where a call stands in place of a potency, no number is given. Roughly 7% stayed inconclusive and do not appear here. Calls come from the whole dose curve; as a rule, active = well fitted inhibition curve with a large enough effect; inconclusive = small, poorly fitted or top-dose-only effect; inactive = flat fitted curve, though single readings scatter. Many of the other results were omitted from the sample, so actives are more common in it than they were.
Potency is the fitted concentration of half-maximal effect.

Chain of Alanine aminotransferase 2 (Homo sapiens) (Q8TD30 whole entry, looked up): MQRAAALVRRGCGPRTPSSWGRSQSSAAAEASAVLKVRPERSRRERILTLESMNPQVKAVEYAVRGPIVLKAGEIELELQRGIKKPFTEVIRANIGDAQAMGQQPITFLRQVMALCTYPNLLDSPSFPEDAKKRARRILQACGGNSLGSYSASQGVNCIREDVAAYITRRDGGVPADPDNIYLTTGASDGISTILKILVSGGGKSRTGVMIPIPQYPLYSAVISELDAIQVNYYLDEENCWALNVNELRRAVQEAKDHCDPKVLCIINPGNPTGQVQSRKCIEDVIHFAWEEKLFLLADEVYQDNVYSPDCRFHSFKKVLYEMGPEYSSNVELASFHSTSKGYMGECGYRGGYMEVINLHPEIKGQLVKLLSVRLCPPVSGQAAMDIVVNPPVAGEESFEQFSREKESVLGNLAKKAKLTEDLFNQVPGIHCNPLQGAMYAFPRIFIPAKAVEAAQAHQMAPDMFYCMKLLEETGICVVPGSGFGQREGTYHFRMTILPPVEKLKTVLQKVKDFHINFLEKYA

The assay has as its target Alanine aminotransferase 2 (Homo sapiens) (UniProt Q8TD30). Description: Primary qHTS assay for inhibitors of Glutamate pyruvate transaminase 2 (GPT2). Note: nearly all actives have a fitted effect of over 60% in size. The note with it: Recombinant GPT2, coupled pyruvate oxidase/HRP Amplex Red fluorescence; series mostly up to 57.7 µM. The method, then: Assay Provider: Zhenghe John Wang Ph.D.
Case Western Reserve University, Cleveland OH
Glutamate pyruvate transaminase 2 (GPT2) catalyzes the reversible transamination of glutamate and pyruvate to provide a-ketoglutarate and alanine. We have optimized an assay for GPT2 enzymatic activity that couples pyruvate formation to detection of fluorescence using an established pyruvate oxidase/horseradish peroxidase / Amplex Red system.
Screening conditions were 250uM a-KG, 2mM L-alanine, and 10ng/uL GPT2 in […] of solution; 10uL of Amplex reaction mix (outlined below) were added so that final concentrations of Amplex reagents in 50uL were 0.2mM ThPP, 0.2U/mL PO and HRP, and 50uM Amplex.
NOTE: The volume of GPT2 in the system depends on the activity of it. The activity is different every batch. You need to test the activity before the assay. For full plate assay with automation, plate 20uL of GPT2 buffer to pin into, then add 10uL of GPT2 dilution followed immediately by 10uL of substrate dilution. 2 Columns of the plate were devoted to GPT2 buffer ([…] PH7.5, 0.0001% Tween) + 50uM AOA (known GPT2 inhibitor) to serve as a positive control. Complete the assay as normal. Amplex-red buffer: […] PH7.5, 1 mM EDTA, 1 mM MgCl2.
1. Combine a-KG and L-alanine at desired concentrations and incubate for at least 10 minutes at 37C. Stocks of L-alanine and a-KG are diluted in distilled water. However, the stocks were diluted in GPT2 buffer for the assay.
2. Prepare GPT2 dilution at the desired concentration in GPT2 buffer.
3. Plate 40uL of GPT2 dilution with 40uL of substrate dilution and let incubate for 30 minutes at room temperature.
4. Add 20uL of Amplex reaction mix prepared as follows: 1.5uL 200U/mL Horseradish Peroxidase, 200mM Thiamine Pyrophosphate, 200U/mL Pyruvate Oxidase; 7.5uL 10mM Amplex Red; 288uL Amplex Buffer.
5. Incubate for 30 minutes at room temperature in the dark, then image using AM_Amplex_Fluorescence on plate reader nearest the window.
In general terms: In qHTS, concentration-response curves come from the screen itself.
For `CN1CCN(C(=O)c2ccc(-c3nnc4ccc(NC(=O)C5CCC5)cn34)cc2)CC1`, the Potency result was “inactive”. The result for `O=C(NCC1CCCO1)c1csc(N2CCN(c3ccccc3F)CC2)n1` (stereo not drawn) reads “inactive”; that for `Cc1cc(C)cc(C(=O)NC2CCN(c3cnn(C)c(=O)c3)CC2)c1`, “inactive”; that for `CCC1=C(C(=O)OC)C(c2cccc(OC)c2)N2C(CC(=O)N3CCOCC3)=CSC2=N1` (stereo not drawn), “inactive”. As for `Cc1ccncc1C(=O)N1CCC(Cn2c(C)cnc2-c2cccnc2)CC1`, the Potency result was “inactive”. The result for `Cc1cc2ncc(C(=O)NCC3CC3)cn2n1` reads “inactive”. The value for `CCC(C)(C)C(=O)N1CC(c2nnc(-c3ccncc3)o2)C2(CCOCC2)C1` (stereo not drawn) was “inactive”; that for `C#CCNC(=O)c1cn2cc(-c3ccccc3)sc2n1` was “inactive”. The value for `Cc1ccc(C)c(CN2C(=O)NC3(CCCN(C(=O)c4ccc(C)c(F)c4)C3)C2=O)c1` (stereo not drawn) was “inactive”; that for `Cc1ccc(C(=O)N2CC(n3c(C)cnc3-c3ccccc3)C2)cn1` was “inactive”.

As for `CN(C)C(=O)c1ccc2oc(-c3ccnc(Cl)c3)nc2c1`, the Potency result is “inactive”. `Cc1noc(C)c1[S+](=O)([O-])NC1CCN(Cc2ccc(-c3ccsc3)cc2)C1` (stereo not drawn): the Potency entry is “inactive”. The result for `CCC1=C(C(=O)OC)C(c2ccccc2)N2C(CC(=O)N3CCCC3)=CSC2=N1` (stereo not drawn) reads “inactive”; that for `CC(C)C(=O)NC1CCCc2c1[nH]c1c(Cl)cccc21` (stereo not drawn), “inactive”.

Take `COc1cccc(-c2ccc(C(=O)N3CCC(NC(=O)Cc4ccc(F)cc4)CC3)cc2)c1`: the Potency result is “inactive”.

Consider `COCCOc1ccnc(-c2noc([C@@H]3CCCN3Cc3ccc(Cl)cc3)n2)c1`, for which the Potency entry is “inactive”. On to `CC(=O)/C(C)=N/O`, for which the Potency was 20 µM (active). The result for `COc1ccccc1CN1CC[C@@H](CO)N(C)c2ncccc2C1` reads “inactive”; that for `COc1ccc(C(=O)N2CCCC(CO)CCNC(=O)CC2)c(OC)n1` (stereo not drawn), “inactive”. The value for `O=C(c1ccc(C(F)(F)F)s1)N1CCCN(c2nnc3ccccn23)CC1` was “inactive”.

For the compound `CC(=O)N[C@H]1CN(c2cncc(C(=O)N3CCCC3)n2)C[C@@H]1C1CC1`, the Potency entry is “inactive”. The result for `O=C(NCCc1ccccc1F)c1cn2cc(-c3cccc(C(F)(F)F)c3)sc2n1` reads “inactive”. The result for `CC(=O)N1CC2(CCN(Cc3cccnc3)CC2)Cc2ccccc21` reads “inactive”; that for `CN1C[C@@H](C(=O)Nc2ccccc2)[C@H](C2CCNCC2)C1`, “inactive”. As to `CO[C@@H]1COCC[C@H]1NC(=O)c1cn(CCN2CCNCC2)nn1`, the Potency result was “inactive”. The result for `CC(C)(O)CCc1cccc(C(=O)NC2CCN(c3ncccc3C#N)CC2)c1` reads “inactive”; that for `CC(C)Cc1cc(CNc2nc(C(C)(C)C)nc3c2cnn3C)no1`, “inactive”.

Consider `O=C(NC1CCN(C(=O)c2ccc(-c3cncnc3)cc2)CC1)c1ccccn1`, for which the Potency result was “inactive”.

On to `CC(C)NC(=O)N1Cc2[nH]cnc2C[C@H]1c1nc(-c2ccc3c(c2)OCO3)no1`, for which the Potency entry was “inactive”. With `Cc1ccc(S(=O)(=O)N2CCCC(CCC(=O)NC3CCCCC3)C2)cc1` (stereo not drawn), the Potency entry was “inactive”.

Consider `COc1cccc(-c2ccc(C(=O)N3CCC(NC(=O)c4ccccc4OC)CC3)cc2)c1`, for which the Potency entry is “inactive”. In the case of `O=C(N1CCC(Cc2nc(-c3ccccc3)n[nH]2)C1)C1(c2ccccc2)CC1` (stereo not drawn), the Potency entry was “inactive”.

Turning to `COc1cccc(-c2cccc(C(=O)N3CCN(C(=O)Cc4ccc(F)cc4)CC3)c2)c1`, the Potency entry was “inactive”. The result for `COc1cccc(-c2ccc(CN3CCCC3C(=O)NCc3ccccc3Cl)cc2)c1` (stereo not drawn) reads “inactive”; that for `O=C(Nc1ccccc1)N1CCCC(C(=O)N2CCCC(c3nc4ncccc4[nH]3)C2)C1` (stereo not drawn), “inactive”. The value for `O=C1NC(C(=O)NCc2ccccn2)Cn2cccc21` (stereo not drawn) was “inactive”; that for `O=S(=O)(c1ccc(F)cc1)N1CCCC(Cc2noc(-c3ccccc3)n2)C1` (stereo not drawn) was “inactive”; that for `Cc1cc(S(=O)(=O)NCC2CCOCC2)ccc1F` was “inactive”.

As to `O=C(c1ccc2c(c1)CCCO2)N1CCCn2nc(C(O)C3CCC3)cc2C1` (stereo not drawn), the Potency entry was “inactive”. With `Cc1nc(C)c(C)c(N2CCCC(c3nccn3Cc3ccccc3)C2)n1` (stereo not drawn), the Potency entry was “inactive”. The value for `Cn1nccc1-c1cccc(-c2nc(N3CCOCC3)n(C)n2)c1` was “inactive”; that for `Cc1cc2nc3n(c(=O)c2n1CC(=O)Nc1ccc2c(c1)OCO2)CCCCC3` was “inactive”; that for `C=CCNC(=O)C1N(C(C)C)C(=O)C12CCCC2` (stereo not drawn) was “inactive”.

As for `COC(=O)CNC(=O)C1CN(c2ccccc2)C(=O)N1` (stereo not drawn), the Potency entry was “inactive”. The result for `NC(=O)c1cccc(-c2ncc3c(n2)OCCN(CC2CC2)C3=O)c1` reads “inactive”; that for `O=C(c1cnccn1)N1CCC(N2C(=O)C(OCC3CC3)C23CCOCC3)CC1` (stereo not drawn), “inactive”. The result for `COc1ccc(C(=O)N2CCN(C(C(=O)O)c3cccc(O)c3)CC2)cc1` (stereo not drawn) reads “inactive”; that for `Cn1cc(CN2CCOC[C@H]2c2ncc(-c3cccc(F)c3)[nH]2)c2ccccc21`, “inactive”; that for `O=C(c1cccc(Cl)c1)N1CCC(C(=O)N2CCC(N3CCOCC3=O)CC2)CC1`, “inactive”. The value for `CC(C)c1ccc(CNC(=O)CN2CCCc3nc(C4CC4)ncc3C2=O)cc1` was “inactive”; that for `COc1ccc(C(=O)N2C[C@@H](Oc3cccnc3)C[C@H]2C(=O)N2CCOCC2)cc1` was “inactive”; that for `O=C1[C@H]2CN(Cc3ccc(Cl)c(F)c3)C[C@H]2C(=O)N1CCc1ccccc1` was “inactive”. As to `CC1(C(=O)N2CCN(c3ccccn3)CC2)CCCc2cnc(Nc3cccnc3)nc21` (stereo not drawn), the Potency entry is “inactive”. Turning to `FC(F)(F)c1ccc(CN2CCn3c(nnc3-c3ccccc3)C2)cc1`, the Potency result is “inactive”. On to `O=C(NCC(F)(F)F)c1nc2cccnc2n(CCc2ccccc2)c1=O`, for which the Potency result is “inactive”. The value for `COCCN1C(=O)CCC2(CNC(=O)c3ccncc3)CCC=C12` (stereo not drawn) was “inactive”; that for `COCC(=O)N1CCC(N2C[C@H](OC)[C@@H]2c2ccncc2)CC1` was “inactive”; that for `COc1ccc(-n2nc(C)c([C@H]3C=C[C@@H](OC(=O)Nc4cccc(F)c4)C3)c2C)cc1` was “inactive”. The value for `Cc1nn(C(=O)CCC(=O)N2CCC(CCOc3ccccc3)C2)c2ccccc12` (stereo not drawn) was “inactive”.

For `CC1=C(C(=O)OC(C)(C)C)C(c2ccccc2F)N2C(CC(=O)N3CCCC3)=CSC2=N1` (stereo not drawn), the Potency result is “inactive”. The value for `O=C(NCCc1ccccn1)C1CCCN(c2nc(-c3ccccc3)nc3c2CCC3)C1` (stereo not drawn) was “inactive”; that for `CC(C)Cn1c(=O)c(C(=O)N2CCN([S+](=O)([O-])c3cccc(C(F)(F)F)c3)CC2)nc2cccnc21` was “inactive”. The value for `Cc1cc(Cl)ccc1S(=O)(=O)N1CCn2c(nn(CC3CC3)c2=O)C1` was “inactive”.
